T1: TRAF2, Q12933
T1 chain: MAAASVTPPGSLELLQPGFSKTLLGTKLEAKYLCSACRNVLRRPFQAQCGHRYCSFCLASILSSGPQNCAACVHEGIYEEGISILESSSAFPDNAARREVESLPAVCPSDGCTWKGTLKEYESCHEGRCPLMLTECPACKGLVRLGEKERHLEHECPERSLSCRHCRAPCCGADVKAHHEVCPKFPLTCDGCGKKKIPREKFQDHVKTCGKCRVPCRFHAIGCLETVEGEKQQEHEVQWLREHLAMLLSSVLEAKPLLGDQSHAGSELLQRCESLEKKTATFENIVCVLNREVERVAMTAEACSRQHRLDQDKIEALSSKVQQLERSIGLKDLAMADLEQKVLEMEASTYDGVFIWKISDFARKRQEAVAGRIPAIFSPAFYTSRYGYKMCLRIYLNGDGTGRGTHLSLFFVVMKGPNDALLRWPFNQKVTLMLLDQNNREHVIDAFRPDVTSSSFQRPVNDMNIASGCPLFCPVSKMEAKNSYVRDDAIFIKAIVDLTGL

B1: traf2_out_20_3_2058 (protein)
chain: SELDEEIEKKTKELEKKLAELAKLLPPEEAAELAKAWAEVKKAAKEGLEEFLIAVSKLRRLLLELSEEARARGDEKTAKLLEEAAEIAQEIAHLIYKKIE
B2: traf2_out_1_158_906 (protein)
chain: STAVNTLYAVATSIADVYAELAKERGLEKAAALLEKLKEDIKELYEKNKNASLEEFAKKVLELIEEKEKESESLPEEDKALVDIAFRQIKSGVEQVVKLA
B3: traf2_out_16_177_1453 (protein)
chain: ELDRLMDRLVILSELRRAALLAVEGRGDEYREHLARARELAEEAGDEEALALADRIEALIAENTPEAKEELKKLAEELQKEAQKLALEAEKLIKERAKEE
B4: traf2_out_11_169_827 (protein)
chain: EEAEKNRKINDKALELEDKAKKEFKEFVLKLAKEDGLDVEEIKKIFEENKNKSLSAQAAAVIEYFKSKGKEEAAKKVLEKYEELKEKINKEVTAFIKELE
B5: traf2_out_11_155_748 (protein)
chain: EERRKLLQEMNDKITELFDKAREEALKIAEEAAKKHPEHAEEIKKKIEETKGFSYRSFILSMIELFEELGLEEEAKKLKELLEKTQKEANKIVQETEKKL
B6: traf2_out_20_3_2118 (protein)
chain: EELEEELEKELEEALKLLKEAAKLADKKTAKKLEKLAKRLKESRKLSPSDRLVVVSEVRREVRRLRLEAEKKGDKKLAKVLDEAAEELNRAANLLMKIIE
B7: traf2_out_13_95_1130 (protein)
chain: SRETAEKIMEIADEMLDKVLEILKELLKKFEKAGVGVEEIKEAIYLAEHQSINEAIKLLEELAKKYPEFKEELNKAIEEIKKLRREAGKKVAEILKEEKE
B8: traf2_out_11_79_936 (protein)
chain: EEKRQELLKKLEEALKLLKELLEKMKAGTISEEERKEMLDEIERLLQRAAQLALELGLSDTLVEISEAKRHVRLAYSGDLEALEKAIKELEEAIKLVEEA
B9: traf2_out_17_162_1640 (protein)
chain: SPVEEFKERVEKELKELEKRVEELEEKSKKIDEYSKEELSDLIVEASEVKRRARELKQEVLAAKDLIPEEERARILKRLEEIIERAQRIAQKFYDKYLSL
B10: traf2_out_13_95_1154 (protein)
chain: SKELAEKIMEIADKMLDKSKEILKELLEIAKKKGKLEEEVQEALYLAETRSINEAIHKLKELAKKYPEFKEELEKAIKELEELKREAGKEVAKLIKEEKE
B11: traf2_out_13_95_1160 (protein)
chain: SKELAKKIMEIADEMLDESEKILEELLKIAKEKGKLEKEVQEALDLARYRSINEAIHKLEELAKKYPEFKEEFEKAIKKLKELKREAGKKVAKLIKEEEE
B12: traf2_out_13_95_1105 (protein)
chain: SAETAEKIMEVADEMLEKSEKLLEELLKIAKEKGKLVEEVQEALDLARYRSINEAIHKLKELAKKYPEFKEEFEATIKELEELKREAGRKVAEILKEEKE
B13: traf2_out_17_162_1603 (protein)
chain: SSLEKKKEELLKKKEELKEELKRLTEKLKNIEKLSKEELSDLLVEASEKKREALEALEKIEELKDELDPEEYEKLSTEFEELAEEFQRIANKFYKELEKK
B14: traf2_out_6_156_2407 (protein)
chain: MVEEIFEEAMKEIKELIKKLSEASEEKKISYISKIAGTFYRALQRLREAGASVEELEEFIKRMMEKIKEWLDEEGLPEDIKNLILSSLKAVGDVALEEAK
B15: traf2_out_17_162_1641 (protein)
chain: SAAEELRKRLLEELERLEKELKELEEKSKKIDEYTKEELSDLIVEASEARRRARELIEEVDRNRSLLDPEEYEELKKRLEEIAERLNRIAQKFYDKYLEL
B16: traf2_out_17_162_1479 (protein)
chain: MSIEEKVERLERELEELEEEARRLREELERLEEKSKEEITDLLVEVSEARRRALELAEEFEELAPEIGEEKARELADRAREIAEELQRIANEIYKELEKK
B17: traf2_out_17_60_1760 (protein)
chain: GPEERKKELAEEARRKIEEARRLVEEVRKKLEAGTLTADEAMDYLVELSEKRRELRRLAEELRAEGPEFEPLIEELERAIEEVERTMNEVGKELERLLAA
B18: traf2_out_6_3_2512 (protein)
chain: EEEEERKRNEEALEEAAEMSLETIKIAAETTLKELEKAVEDPNATETDFLAYKSSLNLLLEIMKKHAEKHPEEKEEAEKFIEEMKKKLEELEKEWKKKRA
B19: traf2_out_20_3_2213 (protein)
chain: DELVAAVREQLAKIRELLEQARPRLAPEDYARLNALLARAEEALETDPSDALVALSELRRALLELAERARAAGDEELAKLLEEAAEAANKAANLVMQLLE

Experimental findings from the supplement of paper PMC12632987 are described below.

In all, about 1,800 sequences were measured (“median log2 fold change of GCK-ALFA target abundance (FLAG IP / Myc IP barcode read proportion)”: median about 0.14, lowest 2% from about -0.84 on). This is one part of a sample in which the lowest values are shown more often than they occur.

The assay addresses T1, TRAF2, Q12933. Description: median log2 fold change of GCK-ALFA target abundance (FLAG IP / Myc IP barcode read proportion) (log2 ratio); each designed protein is fused to an ALFA-tag nanobody in HEK293 cells to bring the named protein to FLAG-tagged glucokinase (GCK); Myc marks an untargeted standard; higher = target protein stabilised (more abundant). To be noted: target protein: 3xFLAG-MCP-GCK-ALFA reporter; HEK293 landing pad (RPLP). The method, boiled down: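 An ALFA-nanobody-fused binder library was recombined into HEK293 landing-pad cells and induced with 2 μg mL^−1 doxycycline. Cells were transfected with a plasmid expressing a FLAG-tagged target and a Myc-tagged standard. After 48 h, lysates underwent anti-FLAG and anti-Myc immunoprecipitation, and circular RNA barcodes were reverse transcribed, amplified and sequenced. Target abundance is the per-binder median log2 ratio of FLAG to Myc barcode read proportions. Barcodes needed ≥10^−7 proportion in both replicates, binders ≥3 barcodes per replicate, and a 10^−6 pseudocount was added; the two replicates were pooled.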
Consider B1, for which the “median log2 fold change” value was 0.144.
As for B2, the “median log2 fold change” value was determined as 0.0998.
Take B3: the “median log2 fold change” value is -0.267.
For B4, the “median log2 fold change” value is -0.542.
As to B5, the “median log2 fold change” value was 0.302.
B6: the “median log2 fold change” value turned out to be 0.107.
With B7 the figure was -0.433.
For the molecule B8, the “median log2 fold change” value came out at 0.397.
Turning to B9, the “median log2 fold change” value came to 0.0147.
Regarding B10, the “median log2 fold change” value was -0.148.
For the molecule B11, the “median log2 fold change” value was -1.21.
In the case of B12, the “median log2 fold change” value is -0.477.
In the case of B13, the “median log2 fold change” value turned out to be 0.253.
With B14 the figure was 0.175.
On to B15, for which the “median log2 fold change” value is 0.177.
B16: the “median log2 fold change” value worked out at 0.0731.
As to B17, the “median log2 fold change” value stood at 0.112.
On to B18, for which the “median log2 fold change” value came to 0.417.
As to B19, the “median log2 fold change” value amounted to 0.129.
